# Measurements published in PubChem BioAssay (NCATS).
# “And” between values parts separate entries of the source, which are not always exact repeats. Equal entries are not always repeated. Inconclusive results are not listed. Unmarked numbers belong to inactive results. The source made the active and inactive calls. Calls follow the shape of the dose curve; as a rule, active = well fitted activation curve with a large enough effect; inconclusive = small, poorly fitted or top-dose-only effect; inactive = no such curve, though single readings can be large or run the other way.
# Target: Cellular tumor antigen p53 (Homo sapiens) (UniProt P04637)
# Sequence (P04637 whole entry, looked up): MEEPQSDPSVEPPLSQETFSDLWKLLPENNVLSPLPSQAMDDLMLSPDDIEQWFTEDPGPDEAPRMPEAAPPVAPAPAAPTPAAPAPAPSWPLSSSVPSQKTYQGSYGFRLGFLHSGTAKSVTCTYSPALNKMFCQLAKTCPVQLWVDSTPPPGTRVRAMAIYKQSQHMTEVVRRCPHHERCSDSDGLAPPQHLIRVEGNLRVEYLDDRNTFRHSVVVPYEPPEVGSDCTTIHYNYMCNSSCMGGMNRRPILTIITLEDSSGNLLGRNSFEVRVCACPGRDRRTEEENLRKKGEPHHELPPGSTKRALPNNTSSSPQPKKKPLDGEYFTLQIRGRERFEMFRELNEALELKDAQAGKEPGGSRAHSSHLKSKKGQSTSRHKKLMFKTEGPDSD
# Assay: Primary qHTS for small molecule compounds that upregulate eGFP-tagged delta133p53alpha (in N-terminal) cells. (AID 2060322); also: nearly all actives have a fitted effect of over 75% in size;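 as to activation: cells pre-induced with doxycycline then dosed without doxycycline; series mostly up to about 56 µM; 0% = DMSO vehicle and 100% = reference activator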
# Conditions: NCI-H358 eGFP-delta133p53alpha fluorescence, 24 h; activation: hits give high values
# Procedure, shortened: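 NCI-H358 cells pre-induced 24 h with 10 ng/ml doxycycline for eGFP-delta133p53alpha, plated dox-free and exposed 24 h at 37C to titrated compounds. Fixed, Hoechst-stained; gated GFP peak intensity by laser scanning cytometry, normalized to DMSO (0%) and 57.5 uM 5-azacytidine (100%).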
# Potency is read from the fitted curve at half-maximal effect.
SMILES,activation,Potency
CCCCCN(C)CCC(O)(P(=O)(O)O)P(=O)(O)O,3.78% and 4.27%,–
COc1ccc2c(c1)c(CCN(C)C)cn2S(=O)(=O)c1ccccc1,7.16%,–
COc1ccc(CNC(=O)/C=C/c2ccc3[nH]cc(CCN(C)C)c3c2)cc1,13.3%,–
CC(C)(C)c1cc(C=C(C#N)C#N)cc(C(C)(C)C)c1O,6.66%,–
COc1ccc2[nH]cc(CCN)c2c1,-19.1%,–
NCc1cc(=O)[nH]o1,11.2%,–
COc1ccc2c(c1)C13CCCCC1C(C2)N(C)CC3 (stereo not given),-0.635%,–
NC(=O)CN1CCCC1=O,-3.35% and 1.41%,–
COc1ccc(C(CN(C)C)C2(O)CCCCC2)cc1 (stereo not given),-16.7% and -7.09% and -5.45%,–
Cc1cc(C(=O)CN2CCCC2)c(C)n1-c1ccc(F)cc1,10% and -5.25%,–
CO[C@@H]1[C@H](O)[C@@H](O[C@@H]2C[C@H]3CC[C@@H]4C(CC[C@]5(C)[C@@H](C6=CC(=O)OC6)CC[C@]45O)[C@@]3(C)[C@H](O)C2)O[C@H](C)[C@@H]1O (stereo not given in full),–,1040 nM (active)
O=C(O)CC[N+](=O)[O-],-18.9%,–
CCCN1CCc2cccc3c2[C@H]1Cc1ccc(O)c(O)c1-3,-13.3%,–
CNCCc1c[nH]c2ccc(O)cc12,-26.4%,–
CN1C2CCC1CC(OC(=O)c1cc(Cl)cc(Cl)c1)C2 (stereo not given),-57.3%,–
